According to ChEMBL document CHEMBL4513216, “Probing the Open Global Health Chemical Diversity Library for Multistage-Active Starting Points for Next-Generation Antimalarials” (ACS Infect Dis, 2020):
The campaign covered roughly 68,000 compounds. About 2,700 (4%) showed an effect of 50% or more. The sample as a whole holds a higher share of strong results than the screen did.

Tested on: Plasmodium berghei
Assay: Screen against P. berghei liver stage (PbLuc), transformed with Luciferase, at 2uM
Format: functional, HepG2
Conditions: tested at 2 uM

Row | Structure (SMILES) | INHIBITION
1 | COc1ccc(CCN2CC(NCc3ncc[nH]3)CC2=O)cc1 (configuration not stated) | 45.41%
2 | CS(=O)(=O)NCCNC(=O)NC1(c2ccc(Cl)cc2)CCC1 | 43.88%
3 | CN1CC(=O)N(c2cnn(C)c2)CC12CCN(C(=O)c1ccsc1)C2 (configuration not stated) | -6.94%
4 | CCOCCCNC(=O)NCc1c(C)nn(C)c1C | 6.4%
5 | CCCc1noc(C(C)S(=O)(=O)Cc2nc(C3CC3)no2)n1 (configuration not stated) | -7.66%
6 | O=C(Nc1cccc2c1CCCC2)c1cccnc1N1CCCNCC1 | 65.7%
7 | CCN1CCCC(C)(C(=O)NCc2nncn2CCc2ccccc2)C1 (configuration not stated) | -4.93%
8 | COc1c(CNCc2ccc(N3CCCC3)nc2)c(C(C)C)nn1C | 20.57%
9 | Cc1noc([C@H]2C[C@H]3OCC[C@H]3N(S(C)(=O)=O)C2)n1 | 25.58%
10 | O=C(CC(F)(F)F)Nc1cc(F)ccc1OCC1CCCO1 (configuration not stated) | 56.03%
11 | O=C(COc1coc(CN2CCOCC2)cc1=O)Nc1ccccc1F | 64.35%
12 | CCC(O)C1CCN(C(=O)Nc2nc(-c3ccccc3)ns2)CC1 (configuration not stated) | 57.92%
13 | COc1ccc(SC(C)C(=O)N2CCC(O)CC2)cc1 (configuration not stated) | -0.39%
14 | C[C@@H]1CN(C(=O)CCc2nncn2C)CC[C@@]1(O)C1CCC1 | 12.43%
15 | CC(O)c1cccc(Nc2nc(NCCO)c3ccccc3n2)c1 (configuration not stated) | 60.26%
16 | CNc1cc(C)nc(C2COCCN2CCc2ccccc2)n1 (configuration not stated) | -3.96%
17 | O=C(CN1CCc2cncnc2C1)NCCOc1ccccc1 | 10.62%
18 | Cc1ccccc1CN(C)C(=O)CN1CCOC(Cn2cncn2)C1 (configuration not stated) | 2.07%
19 | CN(CCc1ccncc1)C1CCCN(Cc2noc(C3CC3)n2)C1 (configuration not stated) | 22.34%
20 | O=S(=O)(c1cccnc1)N1C[C@H]2CC[C@@H](C1)N(Cc1ccccc1)C2 | -11.31%
21 | CN(C)CCNC(=O)CCn1ncc2c(Cl)cccc21 | 19.92%
22 | c1cc2nccc(CC3CCCN(C4CCOCC4)CC3)c2cn1 (configuration not stated) | 24.56%

Row | Structure (SMILES) | INHIBITION
23 | CC(C)c1ccc(CN2C(=O)C3(CCNCC3)Nc3ccccc32)cc1 | 6.72%
24 | CN(C)c1ccc(CNC(=O)NCCc2cccs2)cn1 | 9.17%
25 | c1cnc(-c2nn3c(CN4CCCCCC4)nnc3s2)cn1 | 55.73%
26 | Cc1cc2nc(CO[C@H]3CN(C4CCC4)C[C@H]3F)[nH]c2cc1C | 46.17%
27 | CN1CCN(c2cnn(CCn3cccn3)c(=O)c2)CC1 | 26.14%
28 | Cc1ccc(CN2CCc3c(COCC4CC4)nn(C)c3C2)s1 | 22.12%
29 | CCc1ncc2c(n1)CN(CC(=O)Nc1cccnc1)CC2 | -28.98%
30 | CN(CCc1ccccn1)Cc1nccn1Cc1ccccc1 | -9.98%
31 | CCCS(=O)(=O)CCSc1cccc(C#N)c1 | 32.97%
32 | CCCc1nccn1-c1ccc(C(O)CN2CCOCC2)cc1 (configuration not stated) | 62%
33 | CC1CN(Cc2cccnc2)CCN1c1ccc2nncn2n1 (configuration not stated) | -68.26%
34 | CCn1cc(NC(=O)NCC(C)O)cn1 (configuration not stated) | 62.13%
35 | O=C(Cc1ccsc1)N1CCN(CCOc2ccccc2)CC1 | 6.17%
36 | Cc1cc(C)cc(NC(=O)c2cnc(N3CCN(C)CC3)nc2C)c1 | 19.84%
37 | O=C(NCCN1CCOCC1)NCC(O)c1cccc(F)c1 (configuration not stated) | -27.69%
38 | Cc1nc(CNC2CCN(Cc3ccccc3)C2)sc1C (configuration not stated) | 36.28%
39 | Cc1cc2ncc(C(C)NCc3cccnc3)c(C)n2n1 (configuration not stated) | 19.6%
40 | CCOc1ccc(S(=O)(=O)NCCCc2ccc(N(C)C)cc2)cc1F | 51.71%
41 | CCc1nnc2n1CCN(C(=O)c1cc3ccc(C)cc3[nH]1)C2 | 58.05%
42 | NC(=O)c1csc(N2CCCC(c3nc4ccccc4[nH]3)C2)n1 (configuration not stated) | -41.06%
43 | CCc1nc(CN(C(C)=O)C2CCN(CCc3ccncc3)C2)no1 (configuration not stated) | -21.22%
44 | CCn1nc(C)c2c1cnn2CCNS(=O)(=O)Cc1ccccc1 | 16.97%

Row | Structure (SMILES) | INHIBITION
45 | COc1ccc(Oc2ncccc2C(F)(F)F)cc1CN1CCCC1 | 20%
46 | CCc1nnc2ccc(N3CCN(S(=O)(=O)c4ccc(Cl)s4)CC3)nn12 | 52.31%
47 | COCCN1CCC(CNC(=O)C2(c3ccccc3)CCC2)C1 (configuration not stated) | -1.02%
48 | CN(C)Cc1cc(=O)n2c(n1)CN(C(=O)c1ccc[nH]1)CCC2 | -16.33%
49 | CCc1[nH]c2c(CNC(=O)C3CCC(=O)NC3)cc(C)cc2c1C (configuration not stated) | 11.37%
50 | Cc1cnn(CCC(=O)N2CCN(C(=O)C(C)C)[C@@H]3CS(=O)(=O)C[C@@H]32)c1 | 34.52%
51 | O=C(c1cscn1)N1CCC2(CN(Cc3ccncc3)C2)C1 | 55.66%
52 | O=C(NCCN1CCOCC1)c1ccn(COc2ccc(F)cc2)n1 | -10.62%
53 | C=C(C)COc1cccc(C(=O)N(C)C(C)c2ccncn2)c1 (configuration not stated) | 18.88%
54 | CN(C)C(=O)c1cn[nH]c1C1(C)CCN(c2ncccn2)CC1 | -16.2%
55 | CCCN1CCN(S(=O)(=O)c2ccccc2OC)[C@H]2CS(=O)(=O)C[C@H]21 | 52.45%
56 | Cc1nn(C)c(C)c1-c1cnc(C2CCCN(C)C2)cn1 (configuration not stated) | 22.81%
57 | Cc1noc([C@H]2COC[C@H]3CN(C(=O)Cc4ccccc4F)C[C@H]32)n1 | 15.89%
58 | CC(=O)N(C)CC(=O)NC(C)c1ccc(OCCC(C)C)cc1 (configuration not stated) | 29.41%
59 | CCC(C)n1cnc(S(=O)(=O)N(Cc2cccnc2)C(C)C)c1 (configuration not stated) | 59.03%
60 | Cn1cc(N2CCC(NC(=O)c3c(F)cccc3F)C2=O)cn1 (configuration not stated) | 31.98%
61 | CC(C)c1nc(CS(=O)(=O)Cc2noc(C3CC3)n2)cs1 | 53.12%
62 | CN(CC1Cc2ccccc2CN1C)C(=O)CSc1nccn1C (configuration not stated) | 53.61%
63 | O=C(NCc1ccc(Br)c(F)c1)Nc1cn[nH]c1 | 2.31%
64 | Cc1cc(NC(=O)C(C)Nc2cccc(COCc3ccco3)c2)no1 (configuration not stated) | 21.57%
65 | COc1ccccc1C(=O)N1CCC(Oc2ccc(C#N)cn2)CC1 | 64.74%
66 | Cc1nc(NCc2ccccc2)cc(C(C)Cn2nc(C)c(C)c2C)n1 (configuration not stated) | -30.88%

Row | Structure (SMILES) | INHIBITION
67 | CN(C)C(=O)N1Cc2nnn(C)c2C(COCc2cccnc2)C1 (configuration not stated) | -16.25%
68 | CCCC(=O)N1CCC(c2ncc3c(n2)CCNC3)CC1 | 5.15%
69 | CC(=O)N[C@@H]1CN(C2CCN(c3cccc(C)c3C)CC2)C[C@H]1C(C)C | 29.13%
70 | CCS(=O)(=O)N1CCC(NC(=O)c2cc(C)ccc2O)CC1 | -12.19%
71 | Cc1cc(C)c2[nH]c(=O)c(CN3CCCC4(C3)CN(C)C(=O)O4)cc2c1 (configuration not stated) | 15.08%
72 | Cc1nnsc1C(=O)NCc1nn(C)c2c1COCC2 | -1.74%
73 | COCCN(CCOC)c1ncc(C#N)cc1Cl | 1.42%
74 | O=C(COc1ccc(F)cc1F)N1CCOCC(O)(CN2CCCC2)C1 (configuration not stated) | 9.43%
75 | COc1cccc(NC(=O)N(CCO)Cc2ccsc2)c1 | -75.39%
76 | COCCc1noc(CN2CCOC(Cn3nc(C)cc3C)C2)n1 (configuration not stated) | -85.26%
77 | N#Cc1c(Cl)nsc1N1CCN(CC2CCCCC2)CC1 | 29.89%
78 | CCc1nc(C)c(-c2nccn2CC2CCN(C3CCCC3)CC2)[nH]1 | 56.81%
79 | Cc1nc(SC2CCN(c3sccc3C#N)C2=O)oc1C (configuration not stated) | 32.26%
80 | O=C(C1CCC2(CCN(c3nncs3)CC2)C1)N1CCCC1 (configuration not stated) | 58.08%
81 | COc1ccccc1CN1C[C@@H](F)[C@@H](OCc2nc3ncccc3[nH]2)C1 | 55.57%
82 | CNc1cncc(C2CCCN2S(=O)(=O)c2ccccc2F)n1 (configuration not stated) | 29.89%
83 | Cc1cc(N2CCCC(c3nncn3C3CC3)C2)ncn1 (configuration not stated) | -23.49%
84 | CCS(=O)(=O)c1ccc2oc([C@H]3CCN(Cc4cccnc4)C3)nc2c1 | 16.12%
85 | Cn1ncc(C(=O)O)c1C(=O)Nc1nc2ccc(Br)cc2s1 | 3.27%
86 | O=C(Nc1ccc(Cl)cc1C(=O)NCCN1CCOCC1)c1ccco1 | 60.47%
87 | Cc1ccc(C)c(CS(=O)(=O)CC(=O)NCCCOC(C)C)c1 | 22.1%
88 | CS(=O)(=O)c1cccc(C(N)c2ccc(F)cc2)c1 (configuration not stated) | -19.35%

Row | Structure (SMILES) | INHIBITION
89 | Cn1ncc2c(=O)[nH]c(CN3CCCC3CC3CCCCC3)nc21 (configuration not stated) | -5.15%
90 | NC(=O)N1CCCC(c2nc(-c3cccnn3)no2)C1 (configuration not stated) | 19.39%
91 | O=C(NCCN1CCCCC1)c1scnc1Cl | -9.66%
92 | CCCn1nc2c(cc1=O)CN(Cc1c(C)noc1C)CC2 | 44.37%
93 | O=C(CC1CC1)N1CCc2ncc(Cn3cncn3)n2CC1 | 31.73%
94 | CN1CC(C(=O)NCCc2ccc(F)c(Br)c2)CC1=O (configuration not stated) | -5.13%
95 | CCc1cc(NC(=O)C(c2cccc(F)c2)N2CCOCC2)[nH]n1 (configuration not stated) | 35.36%
96 | COc1ccc(N2CCC(NC(=O)c3ccc(C#N)cc3)CC2)cc1 | 45.62%
97 | CN(C)CCOCC1CN(Cc2ccncc2)Cc2nnn(C)c21 (configuration not stated) | 7.1%
98 | Cc1cccc(C(=O)N2C[C@@H](C)[C@@]3(CCN(c4ccsc4)C3=O)C2)n1 | 15.44%
99 | O=C(NCC1CCCCC1)N1C[C@@H]2C[C@@H]1CN2 | -3.1%
100 | Fc1ccc2c(c1)C1(CCNCC1)CC2NC1CC1 (configuration not stated) | 21.32%
101 | CN(C)c1ccc(CN2C[C@@H]3CC[C@H]2CN(C2CCOCC2)C3)cn1 | 25.52%
102 | COC(=O)c1cccc(S(=O)(=O)NC(=O)COC2CCCCC2)c1 | 19.64%
103 | COc1cccc2ccc(CN3CCN(c4ccncc4)CC3)nc12 | 65.42%
104 | CN(CCc1ccccc1)Cc1c(C2CCNCC2)[nH]c2ncccc12 | 2.56%
105 | COC(=O)c1cccc(S(=O)(=O)NC(=O)c2ccccc2F)c1 | 0%
106 | COCC1CCCN(C(=O)c2ccccc2NCc2cccnc2)C1 (configuration not stated) | 22.39%
107 | COc1cc(CNC(C)c2cccc(Cl)c2)cc(OC)c1OC (configuration not stated) | 27.88%
